Measured values as given in PubChem BioAssay AID602281 (The Scripps Research Institute Molecular Screening Center, 2012).
Out of some 360,000 compounds screened, about 2,900 (0.81%) were called active. Many of the other results were omitted from the sample, so actives are more common in it than they were. Values without a mark were called inactive.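 How the source made its calls: active means inhibition above the mean inhibition across every tested compound plus 3 SD (cut at about 22% in these data); inactive means the rest.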

Biological target: Perilipin-5 (Homo sapiens) + 1-acylglycerol-3-phosphate O-acyltransferase ABHD5 (Homo sapiens) (UniProt Q00G26+Q8WTS1)
Experiment: blockers of ABHD5 binding to perilipin-5 – cell lysate, split luciferase complementation, luminescence, primary screen (AID 602281);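 further: 0% = DMSO only wells and the 100% control is not disclosed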
Conditions: Split G. princeps luciferase complementation, 4 h, at 4 µM, stronger effect = higher value

Chain of Perilipin-5 (Homo sapiens) + 1-acylglycerol-3-phosphate O-acyltransferase ABHD5 (Homo sapiens) (Q00G26 whole entry, looked up): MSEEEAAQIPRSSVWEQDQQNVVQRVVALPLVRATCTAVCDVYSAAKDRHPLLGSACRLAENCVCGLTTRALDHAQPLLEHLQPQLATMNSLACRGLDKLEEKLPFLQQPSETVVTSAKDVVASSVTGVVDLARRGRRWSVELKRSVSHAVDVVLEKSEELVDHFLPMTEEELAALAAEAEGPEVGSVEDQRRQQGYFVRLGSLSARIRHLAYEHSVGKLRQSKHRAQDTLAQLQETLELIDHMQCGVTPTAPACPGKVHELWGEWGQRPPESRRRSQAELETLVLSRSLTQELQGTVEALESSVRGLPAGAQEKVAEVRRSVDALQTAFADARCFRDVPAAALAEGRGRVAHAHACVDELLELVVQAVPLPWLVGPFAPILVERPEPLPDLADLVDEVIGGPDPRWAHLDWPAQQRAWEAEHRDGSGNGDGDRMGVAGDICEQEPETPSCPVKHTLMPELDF
Chain of Perilipin-5 (Homo sapiens) + 1-acylglycerol-3-phosphate O-acyltransferase ABHD5 (Homo sapiens) (Q8WTS1 whole entry, looked up): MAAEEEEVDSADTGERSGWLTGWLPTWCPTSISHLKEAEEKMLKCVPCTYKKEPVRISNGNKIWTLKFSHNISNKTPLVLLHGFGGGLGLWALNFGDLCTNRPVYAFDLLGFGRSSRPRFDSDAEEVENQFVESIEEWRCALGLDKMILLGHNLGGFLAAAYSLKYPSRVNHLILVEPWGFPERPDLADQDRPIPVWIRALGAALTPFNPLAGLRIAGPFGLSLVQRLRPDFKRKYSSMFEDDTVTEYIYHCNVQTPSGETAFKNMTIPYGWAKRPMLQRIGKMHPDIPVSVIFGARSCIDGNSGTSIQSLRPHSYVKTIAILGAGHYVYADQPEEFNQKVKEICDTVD

| SMILES | inhibition |
| --- | --- |
| O=C(O)CCn1cc(/C=C/C(=O)c2ccc(Cl)cc2)c(-c2cccc(Br)c2)n1 | 22.9% (active) |
| COc1ccc(/C=C/C(=O)c2ccc(NS(=O)(=O)c3ccc(C)cc3)cc2)cc1O | 46% (active) |
| CN(CC(=O)Nc1ccc(F)cc1)CC(=O)Nc1ccc(Cl)c(S(=O)(=O)N2CCOCC2)c1 | 5.71% |
| Cc1ccc(/C=C/C(=O)OCC(=O)NCc2ccc(Cl)cc2)o1 | 5.48% |
| CCC(C)NC(=O)C1CCC(=O)N1Cc1ccc(C)cc1 (stereo not drawn) | 2% |
| Cc1cc(C)c2c(n1)sc1c(=O)n(-c3ccccc3)c(=O)[nH]c12 | 9.86% |
| COC(C/C=C/C(=O)[C@@H](C)OCc1ccccc1)OC | 24.4% (active) |
| COc1cc(C2/C(=C(\O)c3ccc4c(c3)CC(C)O4)C(=O)C(=O)N2Cc2ccco2)ccc1O (stereo not drawn) | 11.1% |
| C/C(=N\NC(=O)c1ccc(C)cc1)C1C(=O)c2ccccc2C1=O | 5.2% |
| COCCN1Cc2cccc(C(=O)Nc3ccccc3OC)c2C1=O | 2.14% |
| CC(=O)c1c(C)n(-c2ccc(N(C)C)cc2)c2ccc(OCC(N)=O)cc12 | -5.31% |
| O=C(Cc1ccccc1Cl)N1CCOCC1 | 1.3% |
| Cc1cccc(C)c1NC(=O)C(c1cccc2ccccc12)n1c(=O)c(-c2ccco2)nc2ccccc21 (stereo not drawn) | 71.4% (active) |
| CSc1nnc(NC(=O)c2nc(S(=O)(=O)Cc3ccc(C)cc3)ncc2Cl)s1 | 32.5% (active) |
| CCOc1ccc(CCN2C(=O)C(=O)N([C@@H](Cc3ccc(O)cc3)CN3CCC[C@H]3CN3C(=O)C(=O)NC[C@@H]3CC(C)C)C[C@@H]2Cc2ccccc2)cc1 | 3.51% |
| CC1(C(=O)NCc2cccc3ccccc23)CCN1Cc1ccc(-c2ccccc2)o1 (stereo not drawn) | 40.4% (active) |
| Cc1ccc(S(=O)(=O)N2CCC(C(=O)N[C@@H](C)C(=O)NCCc3ccccc3)CC2)cc1 | -6.43% |
| C/C(=N\NS(=O)(=O)c1ccc(Cl)cc1)c1ccc(NC(=O)c2ccco2)cc1 | -4.17% |
| C=C(C)C(=O)Nc1cccc(C2=NOC3(C2)C[C@H](C(N)=O)N(C(=O)C(c2ccccc2)c2ccccc2)C3)c1 (stereo partly drawn) | 0.12% |
| CC(C)(O)C#Cc1ccc(CN2CCC(CO)(CCc3ccccc3)CC2)cc1 | -5.13% |
| COc1ccc(C(C(=O)Nc2c(C)cccc2C)N2CCN(c3ccc(C)cc3)CC2)cc1 (stereo not drawn) | -0.48% |
| O=C(c1cc2sccc2n1Cc1ccc(F)cc1)N1CCc2ccccc21 | -4.45% |
| Cc1ccc(-c2c(N)nc3ncccn23)cc1 | -3.59% |
| Cc1cccc(NC(=O)c2nc(S(=O)(=O)Cc3ccccc3)ncc2Cl)c1 | 72.4% (active) |

| SMILES | inhibition |
| --- | --- |
| CCC1(c2ccccc2)NC(=O)N(CC(=O)c2ccc3c(c2)OCO3)C1=O (stereo not drawn) | 6.66% |
| CCN(CC(=O)Nc1c(F)cccc1F)C(=O)c1ccc(-c2ccc(C(C)=O)cc2)o1 | -6.21% |
| Cc1cccc(C)c1NC(=O)CCCSc1nnc(-c2ccco2)n1-c1ccccc1 | -1.49% |
| O=C(Cn1ncc(N2CCCC2)c(Br)c1=O)c1ccc(Cl)cc1 | 3.08% |
| S=C(Nc1ccc(Br)cc1Cl)N1CCC2(CC1)OCCO2 | -3.87% |
| Cc1nc2ccccn2c1C(=O)NN=C1CCN(C)CC1 | -0.19% |
| O=C1C(Cl)=C(Oc2ccccc2)C(=O)c2ccccc21 | 84.3% (active) |
| CCOC(=O)c1nnn(CC(=O)Nc2cccc(F)c2)c1C(=O)OCC | -0.66% |
| Clc1cccc(Cc2c(-c3cccc(Cl)c3)nc3ccc(Cl)cn23)c1 | -8.19% |
| O=C(O)c1cc2ccccc2c(=O)s1 | 10.5% |
| CC1(C)CC(=O)C=C(c2cccc3c2Oc2ccccc2S3)C1 | -12.2% |
| O=C(/C(=C/c1cccc(Cl)c1)c1nc2ccccc2[nH]1)c1ccccc1 | 23.3% (active) |
| CCN(CCCNC(=O)CCn1c(=O)[nH]c2ccsc2c1=O)c1ccccc1 | -1.79% |
| O=C(Cn1c(=O)n(Cc2ccco2)c(=O)c2ccccc21)NCC1CCCO1 (stereo not drawn) | -2.17% |
| O=C(NCc1cccc(Cl)c1)C1=CC=CN2CCS(=O)(=O)N=C12 | -4.23% |
| O=C1OCCOC2CCCc3oc(-c4ccccc4)c1c32 (stereo not drawn) | -3.07% |
| Cc1ccc(CS(=O)(=O)c2ncc(Cl)c(C(=O)Nc3nnc(C)s3)n2)cc1 | 43.2% (active) |
| COc1cc(SC)ccc1C(=O)Nc1nc(C)cs1 | -0.45% |
| CCN(c1ccc2c(c1)OCO2)S(=O)(=O)c1cc(Br)cc2c1N(C(=O)C1CC1)CC2 | -5.83% |
| O=C(NNc1c2ccccc2nc2ccccc12)c1cc2ccccc2cc1O | 26.3% (active) |
| CN(C)CCNC(=O)C(C(=O)c1ccccc1)n1ccccc1=O (stereo not drawn) | -4.39% |
| Cc1cc(C)nc(NS(=O)(=O)c2ccc(N3C(=O)C4CCCCC4C3=O)cc2)n1 (stereo not drawn) | -6.56% |
| C=CCNC(=O)/C=C/c1ccc(C(C)C)cc1 | -1.9% |
| O=C(O)c1ccc2c(=O)n3c(nc2c1)/C(=C/c1ccc(Cl)c([N+](=O)[O-])c1)CC3 | 3.3% |

| SMILES | inhibition |
| --- | --- |
| CCCCC(=O)N/N=C(\C)CC(=O)Nc1cc(Cl)ccc1OC | 22.2% (active) |
| Fc1cccc(Cc2c(-c3cccc(Cl)c3)nc3ccc(Br)cn23)c1 | -8.3% |
| CCC(O)C1CCN(Cc2cn(-c3ccc(OC)cc3)nc2-c2cccc(F)c2)CC1 (stereo not drawn) | 8.4% |
| CN(C)c1cccc(C(=O)N2CCC(n3nccc3NC(=O)C3CCOC3)CC2)c1 (stereo not drawn) | -0.66% |
| CCc1nc(C)cn1S(=O)(=O)c1cc([N+](=O)[O-])ccc1Cl | 4.39% |
| O=C(Nc1ccc(F)cc1)C(CCc1ccccc1)N1CCN(CC(=O)N2CCCC2)CC1 (stereo not drawn) | -3.25% |
| O=C(Nc1nc(-c2ccco2)c(-c2ccco2)s1)c1ccco1 | 25.3% (active) |
| Cc1cccc(CS(=O)(=O)c2ncc(Cl)c(C(=O)Nc3ccc(F)cc3)n2)c1 | 53.6% (active) |
| Cc1ccc(CS(=O)(=O)CCC(=O)NC2CC2)cc1 | 0.91% |
| N#Cc1ccc(-c2nc3c(Cl)cc(C(F)(F)F)cn3c2Cc2ccccc2C(F)(F)F)cc1 | 0.66% |
| O=C(O)CC(SCC(=O)Nc1ccc(Br)cc1)C(=O)O (stereo not drawn) | 0.5% |
| Cc1cc(C(=O)NCCc2ccc(Cl)cc2)n(-c2ccccc2)n1 | 1.98% |
| O=C(NC1CCCCCCC1)c1cccs1 | -5.96% |
| Cc1nc([N+](=O)[O-])nn1C12CC3CC(CC(Br)(C3)C1)C2 | -11.4% |
| CC(=O)Nc1ccc(C(=O)/C=C/c2ccc[nH]2)cc1 | 11.6% |
| CC1=C(C(=O)N2CCOCC2)CC(CC(=O)NCc2ccco2)C(=O)N1Cc1ccc(F)cc1 (stereo not drawn) | 5.09% |
| C=CCNCCCCOc1ccccc1 | -2.87% |
| CC1=NNC(=O)C1CC(=O)N/N=C/c1ccncc1 (stereo not drawn) | 0.97% |
| Cc1ccnc(NC(=O)c2ccc(Cl)c([N+](=O)[O-])c2)c1 | 5.06% |
| CCN1CCN(CCNC(=O)c2ccc3c(c2)NC(=O)/C(=C\c2cccc(Cl)c2)S3)CC1 | 12.3% |
| CCO[C@H]1OC(C(=O)Nc2ccccc2)=C[C@@H](C2CC2)[C@@H]1CCCO | -3.76% |
| Cc1cc(C)cc(C(=O)NC(CC(N)=O)c2ccc(N3CCC(N4CCCCC4)CC3)c([N+](=O)[O-])c2)c1 (stereo not drawn) | -0.26% |
| Cc1ccc(NC(=O)Cn2c(C)csc2=O)cc1 | 0% |
| CCn1c(SC)nc(O)c(C(c2ccc(OC)c(O)c2)c2c(O)nc(SC)n(CC)c2=O)c1=O | 30.9% (active) |

| SMILES | inhibition |
| --- | --- |
| CCN(C(=O)CSc1nc(N)cc(=O)[nH]1)C1CCS(=O)(=O)C1 (stereo not drawn) | -2.61% |
| Cc1ccc(Cc2c(-c3ccco3)nc3ccc(Cl)cn23)cc1 | 54.8% (active) |
| CC(=O)c1c(C)[nH]c(C(=O)COc2ccc3c(C)cc(=O)oc3c2)c1C | -4.41% |
| Cn1c(=S)sc2ccc3ccccc3c21 | 1.97% |
| COc1ccc(CCNC(=O)Nc2ccc3c(c2)c(=O)n(C)n3C)cc1OC | 3.03% |
| CSc1ccc(CN2CCC2(C)C(=O)NCc2ccccc2Br)cc1 (stereo not drawn) | -5.69% |
| COC(=O)c1ccc2nc(-c3ccc(C)cc3)c(Cc3ccc(OC)cc3C)n2c1 | 0.21% |
| CCCn1c(=O)c2[nH]c(C3CCCC3)nc2n(CCC)c1=O | 4.3% |
| CC(=O)c1ccc(NC(=O)CCc2nnc3ccc(NCc4ccco4)nn23)cc1 | 27.9% (active) |
| Cc1cccc(C)c1NC(=O)CN1C(=O)C(C)Oc2ccccc21 (stereo not drawn) | -5.51% |
| Cn1c2c(c(=O)n(C)c1=O)C(c1cccc(F)c1)C(C#N)=C(N)O2 (stereo not drawn) | 12.7% |
| COc1ccc(/C(C)=N/NC(=O)CCC(=O)Nc2ccc(Cl)cc2Cl)c(OC)c1 | -4.09% |
| CCOC(=O)c1sc(N)c(C#N)c1COC(=O)C1=COCCO1 | -2.21% |
| CCN(CC)c1ccc(NC(=O)c2ccc(Cl)nc2)cc1 | -1.77% |
| CC(C)(C)NC(=O)C(CCc1ccccc1)n1c(=O)c(-c2ccccc2)nc2ccccc21 (stereo not drawn) | 22.9% (active) |
| COc1cc(/C=C(\C#N)C(=O)Nc2ccc3ccccc3c2)c([N+](=O)[O-])cc1OC | -3.38% |
| O=C(COC(=O)c1cnccn1)Nc1cccc2ccccc12 | -5.15% |
| Cc1cccc(NC(=O)c2ccc(OCC(=O)NCc3ccccc3)cc2)c1C | -5.25% |
| Cc1cc(N2CCCC2=O)cc(C)c1S(N)(=O)=O | -1% |
| Cc1ccc(NC(=O)Cn2sc3ccccc3c2=O)cc1 | 71.6% (active) |
| CC(C=Cc1ccccc1)=NNS(=O)(=O)c1ccc([N+](=O)[O-])cc1 | 1.47% |
